From PubChem BioAssay (NCATS)
Inconclusive results are not listed. Entries that show only a call come without a potency. Calls of active or inactive are those of the source. Calls follow the shape of the dose curve; as a rule, active = well fitted curve in the direction sought with a large enough effect; inconclusive = small, poorly fitted or top-dose-only effect, or another doubt; inactive = no such curve, though single readings can be large; an effect the other way counts as inactive or inconclusive. Square brackets hold non-standard residues; d marks the D form. Peptide text beside a SMILES is read from it. * marks the point of attachment. ξ: configuration not given here. ξTyr(βOH) = NC(C(=O)O)C(O)c1ccc(O)cc1; AMC = Cc1cc(=O)oc2cc(N*)ccc12; Cbz = O=C(OCc1ccccc1)*

Biological target: Aldehyde dehydrogenase, mitochondrial (Homo sapiens) (UniProt P05091)
Assay: qHTS for Inhibitors of the Aldehyde Dehydrogenase Family (ALDH2) Primary screen (AID 2061308); also: nearly all actives have a fitted effect of over 55% in size
Settings: ALDH2 enzyme inhibition qHTS, 1536-well; series mostly up to 56 µM

Structure (SMILES) | Potency
COc1cc(CO)cc(OC)c1O[C@@H]1O[C@H](CO)[C@@H](O)[C@H](O)[C@H]1O | inactive
CC(C)(C)c1ccc(-c2nc3ccccc3[nH]2)cc1 | inactive
C[C@]1(OC(=O)/C=C/c2ccccc2)C[C@H](O)[C@]2(O)C=CO[C@@H](O[C@@H]3O[C@H](CO)[C@@H](O)[C@H](O)[C@H]3O)C12 (some centres not stated) | inactive
CC(C)(C)c1ccc(NC(=O)N2CCN(c3ncccc3Cl)CC2)cc1 | inactive
C/C(=C\CCC(C)(C)O)CCO[C@@H]1O[C@H](CO[C@@H]2O[C@@H](C)[C@H](O)[C@@H](O)[C@H]2O)[C@@H](O)[C@H](O)[C@H]1O | inactive
COc1cc(/C=C/C(=O)O[C@@H]2C[C@@](O)(C(=O)O)C[C@@H](O)[C@@H]2O)ccc1O | inactive
CC1(C)CC[C@]2(C(=O)O[C@@H]3O[C@H](CO)[C@@H](O)[C@H](O)[C@H]3O)CC[C@]3(C)C(=CCC4[C@@]5(C)C[C@@H](O)[C@H](O)[C@@](C)(CO)C5[C@H](O)C[C@]43C)C2C1 (some centres not stated) | inactive
CC1=C(C)C(=O)OC(C(C)C2CCC3C4CC=C5CC(OC6OC(COC7OC(CO)C(O)C(O)C7O)C(O)C(O)C6O)CC(O)C5(C)C4CCC23C)C1 (configuration not stated) | inactive
O=C(OCC(O)CO[C@@H]1O[C@H](C(=O)O)[C@@H](O)[C@H](O)[C@H]1O)c1ccccc1 (some centres not stated) | inactive
C=C[C@@]12COC(=O)C(=C)[C@@H]1[C@@H](O)[C@H](C(=C)C(=O)OC)[C@@H](O)C2 | inactive
N#Cc1ccc(N2N=C3c4ccc(C(=O)O)cc4CC[C@@H]3[C@@H]2C2CCCC2)cc1Cl | inactive
O=C(OCC12OC1C=CC(OC(=O)c1ccccc1)C2O)c1ccccc1 (configuration not stated) | inactive

Biological target: Retinaldehyde dehydrogenase 3 (Homo sapiens) (UniProt P47895)
Assay: qHTS for Inhibitors of the Aldehyde Dehydrogenase Family (ALDH1A3) Primary screen (AID 2061315); also: potency is read from the fitted curve at half-maximal effect
Settings: ALDH inhibition qHTS; series mostly up to 56 µM

Structure (SMILES) | Potency | activity change, negative = inhibition
CC1=C(C(=O)O)/C(=C/CO[C@@H]2O[C@H](COC(=O)/C=C/c3ccc(O)cc3)[C@@H](O)[C@H](O)[C@H]2O)C(O)C1 (some centres not stated) | inactive | –
CC1=C(C(=O)O)/C(=C\CO[C@@H]2O[C@H](CO)[C@@H](O)[C@H](O)[C@H]2O)C(OC(=O)/C=C/c2ccc(O)cc2)C1 (some centres not stated) | inactive | –
N#Cc1cccc(C(=O)Nc2cc(-c3ccccc3)nn2-c2ccccc2)c1 | inactive | –
CC(C)=CCC/C(C)=C/CC/C(C)=C/CC[C@]1(C)CCc2cc(O)cc(C)c2O1 | inactive | –
COc1ccc(OC2OC(CO[C@@H]3O[C@@H](C)[C@H](O)[C@@H](O)[C@H]3O)C(O)C(O)C2O)cc1OC (some centres not stated) | inactive | –
Cc1ccc(-c2ncc[nH]2)cc1NC(=O)c1ccc(OCc2ccccn2)cc1 | inactive | –
CC1=CC(=O)[C@]2(O[C@@H]3O[C@@H](C)[C@H](O)[C@@H](O)[C@H]3OC(=O)/C=C/c3ccccc3)C=CO[C@@H](O[C@@H]3O[C@H](CO)[C@@H](O)[C@H](O)[C@H]3O)[C@H]12 | inactive | –
CC(C)C(C(=O)N(C)C(C)C(N)=O)N(C)C(=O)C1CCCN1C(=O)/C=C/C=C/C(O)C(C)O (configuration not stated) | inactive | –
CC(=O)NC1C(OC2CCC3(C)C(CCC4(C)C3CC=C3C5CC(C)(C)CCC5(C(=O)O)C(O)CC34C)C2(C)C)OC(CO)C(O)C1O (configuration not stated) | inactive | –
CC(=O)O[C@H]1[C@@]2(O)C[C@H](C)[C@H](OC(=O)c3ccccc3)[C@@H]2[C@@H](OC(=O)CO)[C@]2(OC(C)=O)C[C@H]3C(=O)C(C)(C)C[C@@H]3[C@@]1(C)[C@H]2OC(C)=O | inactive | –
CC1CCC2C(C)(C)C(O)C(O)CC2(C)C12Cc1c(O)cc(CO)c(C=O)c1O2 (configuration not stated) | inactive | –
CC(=O)OC1(C)CC(O)C2(O)C=COC(OC3OC(CO)C(O)C(O)C3O)C12 (configuration not stated) | inactive | –
C[C@@H]1C(=O)O[C@H]2C[C@]34[C@H]5C[C@@H](C(C)(C)C)[C@]36[C@@H](OC(=O)[C@H]6O)O[C@]4(C(=O)O5)[C@]21O | inactive | –
COC(=O)C1=COC(O[C@@H]2O[C@H](CO)[C@@H](O)[C@H](O)[C@H]2O)[C@@H]2[C@@](C)(O)[C@@H](OC(=O)/C=C/c3ccccc3)C[C@]12O (some centres not stated) | inactive | –
COC1OC(O)C2(CCC3(O2)C(C)CC2OC(=O)C4(C)CCCC3(C)C24)C1O (configuration not stated) | inactive | –
CC1(CO)CC(O)C2(C)CCC3(C)C(=CCC4C5(C=O)CCC(OC6OC(C(=O)O)C(O)C(O)C6OC6OC(C(=O)O)C(O)C(O)C6O)C(C)(C)C5CCC43C)C2C1 (configuration not stated) | inactive | –
O=C(O)CC/C=C\C[C@H]1CO[C@@H](c2ccccc2Cl)O[C@H]1c1ccccc1O | inactive | –
CC(C)C1NC(=O)CNC(=O)C2CCCN2C(=O)C(Cc2c[nH]c3ccccc23)NC(=O)CNC(=O)C(C(O)c2ccc(O)cc2)NC(=O)CNC1=O (configuration not stated) (cyclo(G[ξTyr(βOH)]GWPGV); configuration not given here) | inactive | –
Cc1cc(=O)oc2cc(NC(=O)[C@H](CCC(=O)O)NC(=O)[C@H](CC(C)C)NC(=O)[C@H](CC(C)C)NC(=O)OCc3ccccc3)ccc12 (Cbz-Leu-Leu-Glu-{AMC}) | inactive | –
C/C=C(\C)C(=O)O[C@@H](C)[C@H]1CC[C@]2(O)C3CCC4C[C@@H](OC5CC(OC)C(OC6CC(OC)C(OC7CC(OC)C(OC8OC(C)C(OC9OC(CO)C(O)C(O)C9O)C(OC)C8O)C(C)O7)C(C)O6)C(C)O5)CC[C@]4(C)C3[C@H](O)[C@@H](O)[C@]12C (some centres not stated) | – | -5.31% [at 11.2 µM] (inactive)

Structure (SMILES) | Potency | activity change, negative = inhibition
N#Cc1cc(CN2CCC(Nc3ncnc4sc(Cl)cc34)CC2)ccc1F | inactive | –
CC1(O)CCCC2(C)C1CCC13CC(CO)C(CCC12)C3 (configuration not stated) | inactive | –
O=C(Cc1ccc(Cl)cc1)Nc1cnccc1C(=O)O | inactive | –
C=C[C@@]1(C)CCC2C(=CCC3[C@]2(C)CCC[C@@]3(C)C(=O)O)C1 (some centres not stated) | inactive | –
C=C1CCC2C(C)(C)CC(O)CC2(C)C1CCC(C)CC(=O)O (configuration not stated) | inactive | –
CO[C@@H]1CC(OC2CCC3(C)C(CCC45CCC(C6=CC(=O)OC6)C(C)(CCC43)C5=O)C2)O[C@H](C)[C@@H]1O[C@@H]1O[C@H](CO[C@@H]2O[C@H](CO)[C@@H](O)[C@H](O)[C@H]2O)[C@@H](O)[C@H](O)[C@H]1O (some centres not stated) | inactive | –
O=C(Nc1nc2cc(C(F)(F)F)cc(NC3CC3)n2n1)c1cccnc1 | inactive | –
COc1ccc([C@H]2Cc3cccc(O)c3C(=O)O2)cc1 | inactive | –
COc1cc(CO)cc(OC)c1O[C@@H]1O[C@H](CO)[C@@H](O)[C@H](O)[C@H]1O | inactive | –
CC(C)(C)c1ccc(-c2nc3ccccc3[nH]2)cc1 | 8.91 µM (active) | –
C[C@]1(OC(=O)/C=C/c2ccccc2)C[C@H](O)[C@]2(O)C=CO[C@@H](O[C@@H]3O[C@H](CO)[C@@H](O)[C@H](O)[C@H]3O)C12 (some centres not stated) | inactive | –
CC(C)(C)c1ccc(NC(=O)N2CCN(c3ncccc3Cl)CC2)cc1 | inactive | –
C/C(=C\CCC(C)(C)O)CCO[C@@H]1O[C@H](CO[C@@H]2O[C@@H](C)[C@H](O)[C@@H](O)[C@H]2O)[C@@H](O)[C@H](O)[C@H]1O | inactive | –
COc1cc(/C=C/C(=O)O[C@@H]2C[C@@](O)(C(=O)O)C[C@@H](O)[C@@H]2O)ccc1O | inactive | –
CC1(C)CC[C@]2(C(=O)O[C@@H]3O[C@H](CO)[C@@H](O)[C@H](O)[C@H]3O)CC[C@]3(C)C(=CCC4[C@@]5(C)C[C@@H](O)[C@H](O)[C@@](C)(CO)C5[C@H](O)C[C@]43C)C2C1 (some centres not stated) | inactive | –
CC1=C(C)C(=O)OC(C(C)C2CCC3C4CC=C5CC(OC6OC(COC7OC(CO)C(O)C(O)C7O)C(O)C(O)C6O)CC(O)C5(C)C4CCC23C)C1 (configuration not stated) | inactive | –
O=C(OCC(O)CO[C@@H]1O[C@H](C(=O)O)[C@@H](O)[C@H](O)[C@H]1O)c1ccccc1 (some centres not stated) | inactive | –
C=C[C@@]12COC(=O)C(=C)[C@@H]1[C@@H](O)[C@H](C(=C)C(=O)OC)[C@@H](O)C2 | inactive | –
N#Cc1ccc(N2N=C3c4ccc(C(=O)O)cc4CC[C@@H]3[C@@H]2C2CCCC2)cc1Cl | inactive | –
O=C(OCC12OC1C=CC(OC(=O)c1ccccc1)C2O)c1ccccc1 (configuration not stated) | inactive | –
